Measured values taken from PubChem BioAssay (NCATS).

Molecular target: Guanine nucleotide-binding protein G(i) subunit alpha-1 (Homo sapiens) (UniProt P63096)
Assay: qHTS Assay for Inhibitors of RGS12 GoLoco Motif Activity (Green Fluorophore) (AID 879);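 further: 0% = labeled peptide with Gαi1 and full inhibition = labeled peptide alone without protein; negative values mean loss of peptide binding seen as reduced polarization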
Settings: Galphai1/FITC-RGS12 GoLoco peptide, fluorescence polarization; series mostly up to 57.1 µM; activity, negative = inhibition: at the top concentration; active means well fitted curve in the direction sought with a large enough effect; inconclusive means small, poorly fitted or top-dose-only effect, or another doubt; inactive means no such curve, though single readings can be large or run the other way
Description: Assay Overview: NIH Molecular Libraries Screening Centers Network [MLSCN] NIH Chemical Genomics Center [NCGC] MLSCN Grant: NS053754-01 Assay Provider: Siderovski, David P, University of North Carolina at Chapel Hill G-protein-coupled receptors (GPCRs) are major targets for drug discovery. The regulator of G-protein signaling (RGS)-protein family has important roles in GPCR signal transduction. RGS proteins contain a conserved RGS-box, which is often accompanied by other signaling regulatory elements. RGS proteins accelerate the deactivation of G proteins to reduce GPCR signaling; however, some also have an effector function and transmit signals. Combining GPCR agonists with RGS inhibitors should potentiate responses, and could markedly increase the agonist's regional specificity. The diversity of RGS proteins with highly localized and dynamically regulated distributions in brain makes them attractive targets for pharmacotherapy of central nervous system disorders. […] A complex of Gai1 and fluorescently labeled G-alpha-binding peptide (the "GoLoco motif") derived from RGS12 is incubated with library members. Inhibitors of the binding are detected by a decrease in the fluorescence polarization (FP) of the fluorophore. Protein was supplied by Prof. David Siderovski, University of North Carolina at Chapel Hill.
Assay Protocol: Reagents/Controls: Assay Buffer: 10 mM Tris-HCl, 150 mM NaCl, 0.1 mM GDP (prepared fresh), and 0.05% NP40 at pH 7.5. […] 10 nM FITC labeled peptide/50 nM protein in columns 1, 2, 5 - 48. Titration of unlabeled peptide control ([H][…][NH2], custom synthesized and HPLC-purified by Tufts University Core Facility) from 10 mM, then 1:2 dilution, 16-point in duplicate, pin-transferred to column 2, rows 1 to 32. Column 1 is neutral. FITC-labeled RGS12-GoLoco peptide was custom-synthesized and HPLC-purified by Michael Berne of Tufts University Assay Steps. Four uL of reagents were dispensed to 1536-well Greiner black solid-bottom plates. Compounds and controls (23 nL) were transferred via Kalypsys PinTool. The plates were incubated for 10 min at room temperature, and then read on ViewLux (Perkin-Elmer) High-throughput CCD imager using FITC polarization filter sets for the fluorescein-labeled decapeptide probe.During dispense, reagent bottles were kept submerged into 4 deg C water bath and all liquid lines were covered with aluminum foil to minimize probe and protein degradation. All screening operations were performed on a Kalypsys robotic system (Kalypsys, Inc., San Diego, CA) containing one RX-130 and two RX-90 anthropomorphic robotic arms.

Guanine nucleotide-binding protein G(i) subunit alpha-1 (Homo sapiens), sequence (P63096 whole entry, looked up): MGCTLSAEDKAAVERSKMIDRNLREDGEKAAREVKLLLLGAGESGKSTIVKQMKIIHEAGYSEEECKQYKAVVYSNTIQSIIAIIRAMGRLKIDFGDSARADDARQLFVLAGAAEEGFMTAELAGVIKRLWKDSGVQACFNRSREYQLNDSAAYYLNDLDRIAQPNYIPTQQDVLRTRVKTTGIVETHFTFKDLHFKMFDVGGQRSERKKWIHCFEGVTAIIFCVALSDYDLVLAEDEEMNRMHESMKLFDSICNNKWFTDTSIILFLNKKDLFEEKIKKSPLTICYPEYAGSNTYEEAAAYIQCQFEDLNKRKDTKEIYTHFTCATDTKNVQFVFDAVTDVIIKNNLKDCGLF

activity, negative = inhibition, inactive:
O=C1c2c(O)cc(O)cc2O[C@@H](c2ccc(O)c(O)c2)[C@H]1O -3.31%
CCCCCCCCCCCCCCCCCCNC(=O)OC[C@@H](COP(=O)([O-])OCC[n+]1ccsc1)OC -6.19%
OC[C@@H]1O[C@@H](n2cnc3cncnc32)[C@@H](O)[C@H]1O -11.3%
CCCCC[C@H](O)c1cccc(OCc2ccc3ccccc3n2)c1 1.31%
COc1ccc(NC(=O)/C=C\c2ccc(Cl)cc2)cc1 -16.4%
CCCCCCCCCCCCCCCCCCOC[C@@H](COP(=O)([O-])OCC[N+](C)(C)C)OC -6.35%
CC(C)(C(=O)O)c1ccc([C@@H](O)CCCN2CCC(C(O)(c3ccccc3)c3ccccc3)CC2)cc1 9.26%
Cc1c(C)c2c(c(C)c1O)CC[C@@](C)(CN1CCN(c3cc(N4CCCC4)nc(N4CCCC4)n3)CC1)O2 -11.1%
COc1cc2nc(N3CCN(C(=O)[C@H]4COc5ccccc5O4)CC3)nc(N)c2cc1OC -20.1%
CC(=O)O[C@@H]1C[C@]2(C)[C@H](C[C@@H](O)[C@H]3[C@@]4(C)CC[C@@H](O)[C@@H](C)[C@@H]4CC[C@@]32C)/C1=C(\CCC=C(C)C)C(=O)O -19.5%
NCCC[C@@](N)(C(=O)O)C(F)F 1.84%
N[C@H](Cc1cccc(-c2ccccc2CP(=O)(O)O)c1)C(=O)O -11.1%
O[Si@](CCCN1CCCCC1)(c1ccc(F)cc1)C1CCCCC1 -10.4%
C/C=C1\C(=O)C[C@@H]2[C@@H]3CCC4=CC(=O)CC[C@@]4(C)[C@H]3CC[C@@]12C -11.2%
C#CCN1C(C)=C(C(=O)OC)[C@@H](c2cccc([N+](=O)[O-])c2)C(C(=O)OCC)=C1C -8.55%
N#C[C@@H](Cc1ccc(O)c(O)c1)C(=O)N1CCc2ccccc21 69.6%
NC(=S)c1ccc[n+]([C@@H]2O[C@@H](COP(=O)([O-])OP(=O)(O)OC[C@@H]3O[C@@H](n4cnc5c(N)ncnc54)[C@@H](OP(=O)(O)O)[C@H]3O)[C@@H](O)[C@H]2O)c1 -7.89%
O=C(/C=C\c1ccc(O)c(O)c1)OCCc1ccccc1 -3.67%
CN(C)CCCO[C@H]1[C@H]([C@H](O)CO)O[C@H]2OC(C)(C)O[C@@H]21 -13.5%
CCCCCCCCCCCCCCCCCC(=O)NC[C@@H](COP(=O)([O-])OCC[N+](C)(C)C)OCC 3.02%
Nc1ccn([C@@H]2O[C@@H](CO)[C@@H](O)[C@H]2O)c(=O)n1 -13.9%
Cn1c(=O)c2c(nc(/C=C\c3cccc(Cl)c3)n2C)n(C)c1=O -5.39%
C[C@@]12CCC(=O)C=C1CC[C@@H]1[C@@H]2[C@H](O)C[C@]2(C)[C@@H]1CC[C@]2(O)C(=O)COC(=O)CCC(=O)O -5.56%
NC[C@@H]1O[C@@H](O[C@H]2[C@@H](O)[C@H](O[C@@H]3[C@H](O)[C@H](N)C[C@H](N)[C@H]3O[C@@H]3O[C@@H](CO)[C@H](O)[C@H](O)[C@@H]3N)O[C@H]2CO)[C@H](N)[C@H](O)[C@@H]1O -18.1%
CSc1ccc2c(c1)N(CC[C@H]1CCCCN1C)c1ccccc1S2 -9.71%
O=C(O)[C@@H]1CCCN[C@H]1C(=O)O -13.7%
O=C(O)C[C@@H]1CCCc2ccccc2[C@H]1O -12.1%
CCCCCCCCCC(=O)N[C@@H](CN1CCOCC1)[C@@H](O)c1ccccc1 7.82%
Clc1ccc(C(c2ccc(Cl)cc2)n2cc[n+](C[C@@H](OCc3ccc(Cl)cc3Cl)c3ccc(Cl)cc3Cl)c2)cc1 3.66%
CCCCC[C@H](O)CCCC(=O)O -14.8%
CC(=O)[C@@]1(O)CC[C@@H]2[C@@H]3CCC4=CC(=O)CC[C@@]4(C)[C@H]3CC[C@]21C -18.5%
CNCC[C@H](Oc1ccccc1C)c1ccccc1 -3.02%
FC(F)(F)c1cc(CO[C@@H]2CCCN[C@H]2c2ccccc2)cc(C(F)(F)F)c1 3.17%
CN1CCN([C@@H]2Cc3ccccc3Sc3ccc(Cl)cc32)CC1 -22.1%
CCOC(=O)C1=C(C)NC(C)=C(C(=O)OC)[C@H]1c1cccc(Cl)c1Cl -17.1%
CN1C[C@@H](C(=O)N[C@]2(C)O[C@]3(O)[C@H]4CCCN4C(=O)[C@H](Cc4ccccc4)N3C2=O)C[C@H]2c3cccc4[nH]cc(c34)C[C@@H]21 -21.5%
Cc1cc(C)c(/C=C2/C(=O)Nc3ccccc32)[nH]1 51.8%
C=CCN1CCc2c(cc(O)c(O)c2Br)[C@H](c2ccccc2)C1 -18.6%
O=c1[nH]c(=O)n([C@H]2C[C@H](O)[C@H](CO)O2)cc1/C=C\Br -22.6%
CCCN1C[C@@H](CSC)C[C@H]2c3cccc4[nH]cc(c34)C[C@@H]21 -20.7%
